HT1080NT lethal: kills 2HG-producing HT-1080-NT fibrosarcoma cells | Potency, µM (top dose mostly 46.1 µM), for the others: at the top dose activity, negative = less viability, most hits filed as cytotoxic | HT-1080-NT fibrosarcoma viability, CellTiter-Glo ATP luminescence, 48 h | AID 686970 | hit rate 1.6% among 360,000;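 also: NT is the 2HG producing partner of a matched IDH1 knockdown line; potency is read from the fitted curve at half-maximal effect; 0% = DMSO-treated cells and -100% = media-only wells without cells; nearly all actives have a fitted effect of over 55% in size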
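A 48-hour cytotoxicity screen used HT-1080-NT cells plated 2 hours before compound delivery. ATP-based CellTiter-Glo luminescence measured viability, normalized to DMSO and no-cell controls.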
IL1B secr inh: inhibitors of inflammasome signaling (IL-1 beta secretion); THP-1 LPS/ATP IL-1B secretion, AlphaLISA, 16 h; hits give low values; activity change, % at 57.5 µM; hit rate 4.7% among 360,000; in the data active = activity change below about -50%; inconclusive = mostly about -30% to -49%
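THP-1 cells pretreated 1 hr with compounds (up to 57.5 uM final), then stimulated with LPS (250 ng/mL final) plus ATP (1.25 mM final); secreted IL-1B measured by AlphaLISA after 16 hr, decreased signal indicating inhibition.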
TDP1 cell CPT: growth inhibition of DT40 Tdp1-/-;hTDP1 cells with camptothecin (screen for TDP1 inhibitors). chicken DT40 Tdp1-/-;hTDP1 cells + 20 nM CPT, ATP luminescence, 48 h. Potency, µM (series often up to 46.2 µM), inactives show at the highest dose activity change, negative = growth inhibition, hits mostly inhibitors. hit rate 12% among 420,000. AID 686979; also: potency is read from the fitted curve at half-maximal effect; nearly all actives have a fitted effect of over 55% in size
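Cell growth measured by CellTiter-Glo luminescence after a minimum 48 h, 37 C compound exposure with 20 nM CPT in Tdp1-knockout DT40 cells stably expressing hTDP1, seeded 400/well; qHTS titration format.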
DT40 TDP1 no CPT: qHTS for Inhibitors of human tyrosyl-DNA phosphodiesterase 1 (TDP1): qHTS in cells in absence of CPT; hit rate 15% among 420,000; DT40 Tdp1-/- hTDP1 cells, no CPT, ATP luminescence, 48 h; Potency, µM (top dose mostly 46.2 µM), inactives show at the highest dose activity change, negative = growth inhibition, hits mostly inhibitors; also: potency is read from the fitted curve at half-maximal effect; nearly all actives have a fitted effect of over 55% in size
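Camptothecin absent (DMSO only). Human TDP1-complemented DT40 knockout cells, 400 cells/well, 37 °C for minimum 48 hr; ATP measured via CellTiter-Glo, 30 min dark incubation, luminescence.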
HT1080 IDH1KD tx: kills HT-1080 cells with IDH1 knockdown | hit rate 2% among 360,000 | AID 686971 | Potency, µM (highest dose often 46.1 µM), for the others: at the top dose activity, negative = toxicity, hits mostly cytotoxic | HT-1080 IDH1 knockdown viability, ATP luminescence, 48 h;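 also: potency is read from the fitted curve at half-maximal effect; 0% = DMSO wells and -100% = cell-free medium wells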
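Knockdown cells (IDH1KD HT-1080) received compounds 2 h after plating at 750 cells/well and were kept 48 h at 37 °C in 5% FBS RPMI. A CellTiter-Glo luminescence read gave % activity for curve fitting.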
* hit, by the source's call. Most compounds without a hit are left out; they make up all but 19% or so of the library. Unless noted, calls follow the shape of the dose curve; as a rule, active = well fitted curve in the direction sought with a large enough effect; inconclusive = small, poorly fitted or top-dose-only effect, or another doubt; inactive = no such curve, though single readings can be large; an effect the other way counts as inactive or inconclusive. Unless noted, % is scaled to controls: 0 for no effect and ±100 for the full control effect.

`CCS(=O)(=O)N1CCC(C(=O)Nc2ccccc2OC)CC1` gave HT1080NT lethal 1%, IL1B secr inh -9, TDP1 cell CPT -9%, DT40 TDP1 no CPT -6% and HT1080 IDH1KD tx 0%.
CCOC(=O)c1cccc2c1-c1ccccc1/C2=N/O was read as HT1080NT lethal inconclusive, IL1B secr inh -54*, TDP1 cell CPT -16%, DT40 TDP1 no CPT -18% and HT1080 IDH1KD tx inconclusive.
Screening CCOC(=O)C1=C(C)NC(=S)NC1c1ccc(OCC(=O)N2CCCCC2)cc1 (stereo unspecified) returned HT1080NT lethal 0%, IL1B secr inh -5, TDP1 cell CPT -3%, DT40 TDP1 no CPT -4% and HT1080 IDH1KD tx -5%.
For CC1=NN(C(C#N)c2cccc([N+](=O)[O-])c2)C(C)(C)C1 (stereo unspecified) the results were HT1080NT lethal 3%, IL1B secr inh -8, TDP1 cell CPT -10%, DT40 TDP1 no CPT -24% and HT1080 IDH1KD tx 4%.
For CCOc1ccc(N=c2scc(-c3ccc(OC)cc3)n2CCO)cc1 the results were HT1080NT lethal -23%, IL1B secr inh inconclusive, TDP1 cell CPT 9.2µM*, DT40 TDP1 no CPT inconclusive and HT1080 IDH1KD tx -16%.
`CCn1nc(NS(=O)(=O)c2ccc([N+](=O)[O-])cc2)c2cc3ccccc3nc21` gave HT1080NT lethal -10%, IL1B secr inh 22, TDP1 cell CPT -18%, DT40 TDP1 no CPT 10% and HT1080 IDH1KD tx -15%.
For OC(c1ccc(F)c(F)c1)c1nc(-c2cc(F)cc(F)c2)cs1 (stereo unspecified) the results were HT1080NT lethal inconclusive, IL1B secr inh -8, TDP1 cell CPT -22%, DT40 TDP1 no CPT -24% and HT1080 IDH1KD tx -23%.
COc1ccc(NC(=O)c2ccc(NC(=O)CN3CCN(c4ccccc4O)CC3)cc2)cc1 was read as HT1080NT lethal -14%, IL1B secr inh -19, TDP1 cell CPT 18µM*, DT40 TDP1 no CPT 18µM* and HT1080 IDH1KD tx -19%.
Screening O=C(CSc1nnc(CNC(=O)c2c(F)cccc2F)o1)NCc1ccc(F)cc1 returned HT1080NT lethal 14%, IL1B secr inh 17, TDP1 cell CPT -23%, DT40 TDP1 no CPT 6% and HT1080 IDH1KD tx 4%.
`Cn1c(=O)[nH]c(=O)c2c1nc(SCC(O)CCl)n2Cc1ccccc1` (stereo unspecified) gave HT1080NT lethal -9%, IL1B secr inh 11, TDP1 cell CPT 12µM*, DT40 TDP1 no CPT inconclusive and HT1080 IDH1KD tx -11%.
`O=C(NCc1ccccc1)C(c1ccccc1F)n1c(=O)c(-c2ccccc2)nc2ccccc21` (stereo unspecified) gave HT1080NT lethal -14%, IL1B secr inh -15, TDP1 cell CPT 16µM*, DT40 TDP1 no CPT inconclusive and HT1080 IDH1KD tx -8%.
Screening CN(C)c1ccc(/C=C(\C#N)c2ccccc2)cc1 returned HT1080NT lethal 12µM*, IL1B secr inh 14, TDP1 cell CPT 2.6µM*, DT40 TDP1 no CPT 2.6µM* and HT1080 IDH1KD tx 10µM*.
CCCCCn1c(-c2ccc(OC)c(OC)c2)nc2ccccc21 was read as TDP1 cell CPT inconclusive and DT40 TDP1 no CPT 7.3µM*.
For O=C1OC(c2ccc(F)cc2)=N/C1=C\c1ccc(Br)o1 the results were HT1080NT lethal 5%, IL1B secr inh 3, TDP1 cell CPT inconclusive, DT40 TDP1 no CPT 13µM* and HT1080 IDH1KD tx 17%.
Screening COc1cc(CN2CCc3ccccc3C2)cc([N+](=O)[O-])c1O returned HT1080NT lethal 3%, IL1B secr inh 11, TDP1 cell CPT 6%, DT40 TDP1 no CPT 2% and HT1080 IDH1KD tx 7%.
Screening CCOc1ccc(C(C(=O)NC(C)(C)C)N(CCOC)C(=O)CCC(=O)Nc2ccccn2)cc1 (stereo unspecified) returned HT1080NT lethal 14%, IL1B secr inh 41, TDP1 cell CPT 23%, DT40 TDP1 no CPT 2% and HT1080 IDH1KD tx 9%.
COc1ccc2oc(C(=O)OCc3c(C)noc3C)c(C)c2c1 was read as HT1080NT lethal -7%, IL1B secr inh -107*, TDP1 cell CPT -18%, DT40 TDP1 no CPT -23% and HT1080 IDH1KD tx -5%.

Source: PubChem (National Center for Advancing Translational Sciences (NCATS))
